Screens: PubChem BioAssay, National Center for Advancing Translational Sciences (NCATS)
An excerpt weighted towards active compounds, which were near 21% of everything screened.
Shiga inhibitor: A qHTS for Small Molecule Inhibitors of Shiga Toxin; inhibition, % at 38.7 µM; Vero cells, Shiga toxin protein synthesis inhibition reporter; actives 9.2% (n = 290,000); AID 2315, 2010; in the data active = inhibition mostly above about 28%, no sharp cut-off; inactive = mostly below about 43%; also: 0% is about no effect
AMA1-RON2 inh: qHTS for Inhibitors of AMA1-RON; Towards Development of Antimalarial Drug Lead: Primary Screen; Plasmodium falciparum AMA1 (3D7) - RON2 peptide interaction; AlphaScreen AMA1-biotinylated RON2 peptide binding; Potency, µM (highest dose often 58.2 µM), without a hit: top-dose activity change, negative = inhibition, most hits filed as inhibitors; actives 0.2% (n = 360,000); AID 720542, 2013;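 also: potency is read from the fitted curve at half-maximal effect; 0% = vehicle wells and -100% = peptide control; nearly all actives have a fitted effect of over 45% in size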
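AMA1 (3D7) with his tag at 25 nM final met compounds first, then biotinylated RON2 peptide at 25 nM; detection used donor plus acceptor beads, 10 µg/mL apiece, read by AlphaScreen after 30 min at room temperature.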
HCV inh: qHTS Assay for Inhibitors of Hepatitis C Virus (HCV); Huh7.5.1 HCVcc-Cre infection, luciferase reporter, 44 h; actives 3.4% (n = 340,000); Potency, µM (doses to about 41.8 µM), for inactives: at the highest dose activity change, negative = inhibition, actives largely listed as inhibitors; AID 651820, 2012; also: potency is read from the fitted curve at half-maximal effect; % is scaled to controls: 0 for no effect and ±100 for the full control effect
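A cell-based infection assay in which seeded cells (1,000 per well) receive test compound after 4 h, are inoculated with HCVcc-Cre at approximately 0.5 moi, and are incubated 44 h before luminescence detection.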
Pf growth 96h: Primary qHTS for delayed death inhibitors of the malarial parasite plastid, 96 hour incubation. Potency, µM (doses to about 28.7 µM), for the others: at the highest dose activity change, negative = inhibition, actives largely listed as inhibitors. P. falciparum luciferase reporter growth, 96 h. actives 6.9% (n = 320,000); also: potency is read from the fitted curve at half-maximal effect; % is scaled to controls: 0 for no effect and ±100 for the full control effect
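Infected RBCs, 2% Hct / 0.05% parasitemia final; luciferase-reporter P. falciparum; cpd 96 h, 37 C, 5% CO2; luciferase detection reagent; luminescence.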
CHX counter: Cycloheximide Counterscreen for Small Molecule Inhibitors of Shiga Toxin; cell reporter, cycloheximide protein synthesis inhibition counterscreen; actives 12% (n = 300,000); AID 2314, 2010; max response, %; in the data active = max response mostly above about 13%, no sharp cut-off; inactive = mostly below about 14%; also: read at 38.3 µM for the half of the compounds with a filed dose; 0% is about no effect
Pf growth 48h: Primary qHTS for delayed death inhibitors of the malarial parasite plastid, 48 hour incubation | P. falciparum luciferase growth in erythrocytes, 48 h | actives 5.9% (n = 310,000) | Potency, µM (titrated, usually from 28.7 µM), for inactives: top-dose activity change, negative = inhibition, hits mostly inhibitors | AID 504832, 2011; also: potency is read from the fitted curve at half-maximal effect; % is scaled to controls: 0 for no effect and ±100 for the full control effect
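Cell-based growth assay: transgenic P. falciparum expressing firefly luciferase, cultured in red cells within RPMI 1640 containing 0.5% w/v Albumax, 24 mM bicarbonate and gentamycin. A drop in luciferase activity indicates inhibition.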
Numbers without * were called inactive; ? = inconclusive; · = no result given; [ ] = dose if it differs, or a comment. Unless noted, calls follow the shape of the dose curve; as a rule, active = well fitted curve in the direction sought with a large enough effect; inconclusive = small, poorly fitted or top-dose-only effect, or another doubt; inactive = no such curve, though single readings can be large; an effect the other way counts as inactive or inconclusive.

SMILES	Shiga inhibitor	AMA1-RON2 inh	HCV inh	Pf growth 96h	CHX counter	Pf growth 48h
COc1ccc(-c2csc(NC(=O)CS(=O)(=O)c3ccc(F)cc3)n2)cc1OC	·	11%	?	?	·	?
COc1ccc(CNC(=O)COC(=O)CC2CC3CCC2C3)cc1OC (stereo not drawn)	-9	13%	-16%	-8%	-1	1%
CCN(CC)CCC#CC(O)(c1ccccc1)C1CCCCC1 (stereo not drawn)	-27	-3%	-16%	?	-2	?
CC(C)(C)c1cc(C(=O)N/N=C/c2ccc(-c3ccccc3[N+](=O)[O-])o2)n[nH]1	45	76%	?	10µM*	26*	12µM*
CCOC(=O)c1c(CN2CCN(C)CC2)n(C)c2cc(Br)c(OC)cc12	-29	-15%	?	-25%	-4	15µM*
Cc1ccc(C)c(S(=O)(=O)N2CCN(C(=O)CSC(=S)N3CCCC3)CC2)c1	·	-6%	?	?	·	-20%
COC(=O)c1cccc(NC(=S)NCCC2=CCCCC2)c1	23	34%	13µM*	12µM*	7	20%
O=C(O)COc1ccc(/C=N/NC(=O)c2ccccc2Br)cc1	-10	-3%	8%	2%	1	46%
O/N=C/c1cc(Br)ccc1OCc1ccc(F)cc1	·	-17%	?	·	·	·
COc1ccc(-c2csc(NC(=O)C3CC(=O)N(c4ccc5c(c4)OCCO5)C3)n2)cc1 (stereo not drawn)	14	-1%	?	12µM*	24*	?
CCOC(=O)C(=CNc1ccc2c(c1)c1ccccc1n2CC)C(=O)OCC	-5	48%	10µM*	52%	-1	44%
COc1ccc(CN=C2NN=C(c3ccccc3)CS2)cc1	101*	67%	-8%	?	48*	?
CCCCCCSc1ncc(C#N)c(N)n1	37*	13%	17%	-26%	29*	29%
O=C(OCc1nnc(-c2ccccc2)o1)c1cc(F)c(F)cc1Cl	-3	39%	1%	14%	3	12%
COc1ccc(N(CC(=O)Nc2cc(C)cc(C)c2)S(=O)(=O)c2ccccc2[N+](=O)[O-])c(OC)c1	-20	-10%	20%	8.3µM*	1	?
C/C(=N\Nc1nc(Cl)c(Cl)cc1Cl)c1ccc(S(=O)(=O)NCc2ccco2)cc1	122*	42%	6.3µM*	-26%	69*	7%
CCCC(=O)Nc1nc(C)c(-c2csc(Nc3ccccc3OC)n2)s1	-5	17%	?	13µM*	-4	?
CC[C@]1(C(=O)OC)[C@H]2C(=O)N(Cc3ccccc3)C(=O)[C@H]2[C@H]2CN(C)C(=NCc3ccccc3)N21	·	-2%	2%	·	·	·
CCOC(=O)c1ccc(S(=O)(=O)N2CCN(CCc3ccncc3)CC2)cc1	·	0%	-30%	·	·	·
Cc1cccc2c1OCC/C2=N\NC(=O)COc1ccccc1Cl	63*	3%	-10%	87%	21*	310%
Cc1cc(C(=O)CN2CCN(CC(=O)Nc3cccc(F)c3)CC2)c(C)n1C1CC1	·	20%[11.6 µM]	1%	0%	·	?
CC(C)(C)C(=O)OCC(=O)C1CCC2C3CCC4=CC(=O)CCC4(C)C3CCC12C (stereo not drawn)	-1	·	·	?	-2	-19%
